# Of roughly 7,900 targets only a part is listed; those with a hit were picked by preference. About 0.6% of all pairs of compound and target were hits. Values without a mark were called inactive.
# Columns and labels:
# Assay in all cases: log2 fold change, soluble protein after heating vs DMSO (PISA); higher = thermal stabilisation; K562 cells, 10 uM, 30 min; active = over 0.2 and 3.5 SD of the protein, either way, in both replicates (recomputed)
# erlotinib = compound: C#Cc1cccc(Nc2ncnc3cc(OCCOC)c(OCCOC)cc23)c1 [erlotinib]
# Procedure, shortened: (§1)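 Thermal stability values are relative to control samples and come from duplicates. They are expressed as log2 fold changes. For measurement, K562 cells (2×10^6 cells/mL) received 10 μM compound for 30 min, and aliquots were heated for 3 min over 48°C-58°C, pooled, and extracted at 4°C in PBS with 0.5% NP-40. Soluble protein, the supernatant after 21,000xg for 90 min, was quantified by TMTpro 16plex LC-MS/MS with equalised channel sums.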
# [1] = compound: C/C(=N\NC(=O)C1=CC(=CC=C1)S(=O)(=O)N2CCOCC2)/C3=C(C=CC(=C3)Cl)O
# Procedure, shortened: as §1
# [2] = compound: C1=CC(=C(C=C1Cl)C2=NC3=NC=CN=C3C(=N2)NC4=CC=NC=C4)F
# Procedure, shortened: as §1
# [3] = compound: C1=CC(=CC=C1C2=NC3=C(N2)C=C(C=C3)C(=O)N)OC4=CC=C(C=C4)Cl
# Procedure, shortened: as §1
# [4] = compound: C1=CC2=C(C=CC(=C2)/C=C\3/C(=O)NC(=NCC4=CC=CS4)S3)N=C1
# Procedure, shortened: as §1
# [5] = compound: C1=CC2=NC=CN=C2C=C1/C=C/3\C(=O)NC(=O)S3
# Procedure, shortened: as §1
# [6] = compound: C1=CC=C(C=C1)C2=NC(=C(N2)C3=CC=NC=C3)C4=CC(=C(C=C4)Cl)O
# Procedure, shortened: as §1
# [7] = compound: C1=CC=C2C(=C1)C3=NNC4=CC=CC(=C43)C2=O
# Procedure, shortened: as §1
# [8] = compound: C1CCN(C1)C(=O)NC2=CC=CC(=C2)NC3=NC=C(C(=N3)NCCC4=CN=CN4)Br
# Procedure, shortened: as §1
# [9] = compound: C1CN(CCC1(CC2=CC=C(C=C2)Cl)N)C3=NC=NC4=C3C=CN4
# Procedure, shortened: as §1
# UniProt Q8IZ69, sequence (Q8IZ69 whole entry, looked up): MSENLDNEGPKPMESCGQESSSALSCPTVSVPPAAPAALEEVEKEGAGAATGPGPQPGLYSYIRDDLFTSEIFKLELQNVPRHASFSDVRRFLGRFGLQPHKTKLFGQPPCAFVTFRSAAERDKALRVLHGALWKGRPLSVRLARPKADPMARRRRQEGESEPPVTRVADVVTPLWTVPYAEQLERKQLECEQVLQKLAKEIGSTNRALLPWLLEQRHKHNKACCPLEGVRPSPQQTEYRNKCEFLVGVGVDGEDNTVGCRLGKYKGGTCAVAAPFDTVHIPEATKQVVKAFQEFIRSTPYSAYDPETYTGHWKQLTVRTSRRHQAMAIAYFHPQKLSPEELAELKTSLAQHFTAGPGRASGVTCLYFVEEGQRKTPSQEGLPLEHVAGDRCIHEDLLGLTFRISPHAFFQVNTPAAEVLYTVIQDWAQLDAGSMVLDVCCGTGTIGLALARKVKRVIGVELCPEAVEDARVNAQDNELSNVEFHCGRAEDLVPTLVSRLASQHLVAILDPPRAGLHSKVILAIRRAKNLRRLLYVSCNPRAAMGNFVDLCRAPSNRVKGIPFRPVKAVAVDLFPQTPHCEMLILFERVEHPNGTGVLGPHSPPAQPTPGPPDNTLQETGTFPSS
# UniProt Q7Z6J8, sequence (Q7Z6J8 whole entry, looked up): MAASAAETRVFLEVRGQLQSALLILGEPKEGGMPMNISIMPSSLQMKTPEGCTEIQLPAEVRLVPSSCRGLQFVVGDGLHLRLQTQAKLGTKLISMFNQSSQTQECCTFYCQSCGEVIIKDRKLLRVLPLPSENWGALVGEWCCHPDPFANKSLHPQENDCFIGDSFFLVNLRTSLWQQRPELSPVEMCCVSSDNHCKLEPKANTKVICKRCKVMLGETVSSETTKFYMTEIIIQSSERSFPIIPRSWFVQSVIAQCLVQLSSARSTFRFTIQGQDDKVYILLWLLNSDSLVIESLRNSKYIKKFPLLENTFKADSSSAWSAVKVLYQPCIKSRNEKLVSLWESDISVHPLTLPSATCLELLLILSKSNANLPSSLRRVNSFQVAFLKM
# UniProt Q9BUB7, sequence (Q9BUB7 whole entry, looked up): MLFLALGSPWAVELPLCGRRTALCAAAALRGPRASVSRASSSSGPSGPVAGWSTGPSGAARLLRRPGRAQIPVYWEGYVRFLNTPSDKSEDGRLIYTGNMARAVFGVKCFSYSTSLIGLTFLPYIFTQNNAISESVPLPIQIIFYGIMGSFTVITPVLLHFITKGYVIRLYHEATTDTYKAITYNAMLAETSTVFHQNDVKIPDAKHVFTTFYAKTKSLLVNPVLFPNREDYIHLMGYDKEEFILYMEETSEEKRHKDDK
# UniProt Q13263, sequence (Q13263 whole entry, looked up): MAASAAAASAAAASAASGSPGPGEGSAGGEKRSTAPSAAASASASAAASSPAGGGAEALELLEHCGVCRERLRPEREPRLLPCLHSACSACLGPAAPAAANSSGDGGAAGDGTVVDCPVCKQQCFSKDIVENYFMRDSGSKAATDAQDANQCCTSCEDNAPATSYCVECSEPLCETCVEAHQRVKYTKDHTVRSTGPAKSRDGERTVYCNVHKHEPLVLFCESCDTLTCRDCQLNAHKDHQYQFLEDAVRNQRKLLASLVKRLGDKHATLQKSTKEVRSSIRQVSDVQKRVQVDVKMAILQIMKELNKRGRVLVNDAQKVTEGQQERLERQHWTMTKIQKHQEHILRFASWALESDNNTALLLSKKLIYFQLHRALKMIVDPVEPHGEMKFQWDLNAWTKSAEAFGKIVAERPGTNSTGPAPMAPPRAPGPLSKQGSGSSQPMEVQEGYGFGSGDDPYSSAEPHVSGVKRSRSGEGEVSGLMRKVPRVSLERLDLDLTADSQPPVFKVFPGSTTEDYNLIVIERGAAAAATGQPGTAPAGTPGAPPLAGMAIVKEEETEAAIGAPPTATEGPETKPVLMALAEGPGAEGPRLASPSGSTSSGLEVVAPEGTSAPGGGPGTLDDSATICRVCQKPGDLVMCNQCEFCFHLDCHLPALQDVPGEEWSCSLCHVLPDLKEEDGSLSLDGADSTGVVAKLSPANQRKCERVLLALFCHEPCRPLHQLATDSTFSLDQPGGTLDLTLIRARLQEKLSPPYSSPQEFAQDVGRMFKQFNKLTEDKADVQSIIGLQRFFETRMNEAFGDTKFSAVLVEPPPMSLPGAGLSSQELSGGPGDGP
# UniProt P61960, sequence (P61960 whole entry, looked up): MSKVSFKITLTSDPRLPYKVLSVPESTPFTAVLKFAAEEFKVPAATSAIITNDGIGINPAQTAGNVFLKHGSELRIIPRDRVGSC
# UniProt Q9Y2I8, sequence (Q9Y2I8 whole entry, looked up): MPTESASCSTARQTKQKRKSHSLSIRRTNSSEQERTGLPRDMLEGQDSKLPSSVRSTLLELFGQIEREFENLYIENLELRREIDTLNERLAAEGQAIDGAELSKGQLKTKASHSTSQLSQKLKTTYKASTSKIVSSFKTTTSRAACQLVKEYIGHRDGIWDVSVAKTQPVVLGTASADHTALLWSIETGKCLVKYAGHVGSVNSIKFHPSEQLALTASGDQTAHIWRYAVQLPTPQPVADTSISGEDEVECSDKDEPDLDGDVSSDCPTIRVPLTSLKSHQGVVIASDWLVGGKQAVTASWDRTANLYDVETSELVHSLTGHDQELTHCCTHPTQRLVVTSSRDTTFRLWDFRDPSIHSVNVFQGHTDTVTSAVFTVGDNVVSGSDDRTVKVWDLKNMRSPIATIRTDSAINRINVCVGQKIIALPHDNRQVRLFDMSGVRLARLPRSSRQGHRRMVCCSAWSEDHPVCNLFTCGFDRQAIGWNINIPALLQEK
# UniProt Q9NQH7, sequence (Q9NQH7 whole entry, looked up): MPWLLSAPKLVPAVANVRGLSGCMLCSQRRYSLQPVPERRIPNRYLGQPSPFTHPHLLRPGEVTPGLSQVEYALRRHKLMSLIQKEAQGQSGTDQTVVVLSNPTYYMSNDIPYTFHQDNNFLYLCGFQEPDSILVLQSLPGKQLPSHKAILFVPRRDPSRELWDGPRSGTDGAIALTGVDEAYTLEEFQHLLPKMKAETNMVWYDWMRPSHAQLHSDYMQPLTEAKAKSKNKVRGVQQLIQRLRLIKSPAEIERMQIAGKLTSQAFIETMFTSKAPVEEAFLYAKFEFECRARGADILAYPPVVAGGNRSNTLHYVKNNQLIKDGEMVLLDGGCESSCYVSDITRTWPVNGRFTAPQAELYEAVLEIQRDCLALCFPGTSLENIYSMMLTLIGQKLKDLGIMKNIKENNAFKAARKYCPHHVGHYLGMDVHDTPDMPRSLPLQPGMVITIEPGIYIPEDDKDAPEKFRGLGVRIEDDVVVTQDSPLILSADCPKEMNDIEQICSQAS
# UniProt Q96JC1, sequence (Q96JC1 whole entry, looked up): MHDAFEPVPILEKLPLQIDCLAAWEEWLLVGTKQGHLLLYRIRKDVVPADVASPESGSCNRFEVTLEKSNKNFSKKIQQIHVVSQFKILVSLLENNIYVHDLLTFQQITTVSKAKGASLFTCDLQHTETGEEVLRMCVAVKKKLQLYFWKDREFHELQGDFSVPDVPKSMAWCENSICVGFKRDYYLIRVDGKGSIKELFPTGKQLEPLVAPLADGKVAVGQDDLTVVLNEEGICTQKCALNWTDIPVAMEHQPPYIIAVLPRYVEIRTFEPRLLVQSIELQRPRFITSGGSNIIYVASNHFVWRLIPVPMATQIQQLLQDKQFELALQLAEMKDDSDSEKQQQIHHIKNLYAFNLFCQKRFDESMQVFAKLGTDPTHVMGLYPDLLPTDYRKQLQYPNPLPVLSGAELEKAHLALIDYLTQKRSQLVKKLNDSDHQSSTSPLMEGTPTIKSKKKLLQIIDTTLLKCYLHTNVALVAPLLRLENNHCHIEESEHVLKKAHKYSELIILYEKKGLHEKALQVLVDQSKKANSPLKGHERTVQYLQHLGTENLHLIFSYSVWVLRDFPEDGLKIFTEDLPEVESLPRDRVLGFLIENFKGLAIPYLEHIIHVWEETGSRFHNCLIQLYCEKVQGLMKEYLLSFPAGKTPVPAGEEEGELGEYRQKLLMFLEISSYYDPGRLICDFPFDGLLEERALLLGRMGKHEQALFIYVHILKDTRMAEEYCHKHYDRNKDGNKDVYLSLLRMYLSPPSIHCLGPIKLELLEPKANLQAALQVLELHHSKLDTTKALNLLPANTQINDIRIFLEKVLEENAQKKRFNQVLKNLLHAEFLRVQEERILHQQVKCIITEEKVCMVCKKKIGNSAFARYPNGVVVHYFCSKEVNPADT
# UniProt Q8TBZ6, sequence (Q8TBZ6 whole entry, looked up): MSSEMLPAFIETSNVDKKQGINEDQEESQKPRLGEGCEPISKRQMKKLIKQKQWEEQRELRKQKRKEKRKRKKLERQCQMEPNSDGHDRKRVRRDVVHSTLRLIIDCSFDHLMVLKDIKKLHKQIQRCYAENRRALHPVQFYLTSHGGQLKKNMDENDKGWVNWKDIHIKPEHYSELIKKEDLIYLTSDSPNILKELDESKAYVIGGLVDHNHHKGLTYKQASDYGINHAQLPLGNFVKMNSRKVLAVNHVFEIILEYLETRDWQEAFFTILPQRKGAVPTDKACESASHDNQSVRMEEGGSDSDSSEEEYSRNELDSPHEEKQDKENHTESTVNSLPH
# UniProt Q16763, sequence (Q16763 whole entry, looked up): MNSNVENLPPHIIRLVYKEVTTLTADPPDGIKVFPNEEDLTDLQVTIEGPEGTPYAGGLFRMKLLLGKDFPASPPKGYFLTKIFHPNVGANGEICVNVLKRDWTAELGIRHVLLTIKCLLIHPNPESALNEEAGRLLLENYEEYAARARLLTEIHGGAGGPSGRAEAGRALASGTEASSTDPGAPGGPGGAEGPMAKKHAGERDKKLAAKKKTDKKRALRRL
# UniProt Q7Z7N9, sequence (Q7Z7N9 whole entry, looked up): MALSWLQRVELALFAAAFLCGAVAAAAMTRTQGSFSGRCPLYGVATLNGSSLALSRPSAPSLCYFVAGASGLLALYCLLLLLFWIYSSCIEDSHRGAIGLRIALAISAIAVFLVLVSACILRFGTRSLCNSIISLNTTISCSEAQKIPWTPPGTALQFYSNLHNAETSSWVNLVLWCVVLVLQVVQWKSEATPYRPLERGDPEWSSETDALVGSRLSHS
Target,log2 fold change (erlotinib),log2 fold change [1],log2 fold change [2],log2 fold change [3],log2 fold change [4],log2 fold change [5],log2 fold change [6],log2 fold change [7],log2 fold change [8],log2 fold change [9]
USP3 (UniProt Q9Y6I4),0.099,0.114,0.121,0.004,-0.062,0.014,0.057,-0.052,0.007,0.095
TTI1 (UniProt O43156),-0.078,0.115,-0.015,-0.045,0.057,0.028,0.029,0.008,0.019,0.028
TMEM70 (UniProt Q9BUB7),-0.286,0.03,0.023,0.257,0.008,-0.09,-0.063,-0.039,-0.007,0.053
VPS53 isoform 4 (UniProt Q5VIR6),0.06,0.094,0.003,-0.04,0.107,0.048,-0.083,0.022,-0.021,-0.004
TRAM1 (UniProt Q15629),0.059,0.016,-0.028,-0.088,0.015,0.065,0.144,-0.151,0.105,0
TRMT2A (UniProt Q8IZ69),0,0.069,-0.124,0.07,-0.016,-0.009,-0.026,-0.09,0.031,-0.011
TMEM179B (UniProt Q7Z7N9),0.042,-0.016,0.073,0.032,-0.009,0.034,-0.107,-0.032,-0.165,-0.005
UBE2S (UniProt Q16763),0.01,0.064,-0.025,-0.021,0.052,0.014,-0.008,0.014,-0.02,0.029
VPS41 (UniProt P49754),-0.022,0.076,-0.049,-0.018,0.086,0.056,0.004,0.031,0.043,-0.058
TMEM173 (UniProt Q86WV6),0.028,0.018,-0.012,-0.078,0.068,0.019,-0.044,-0.032,0.02,-0.05
TRMT10A (UniProt Q8TBZ6),-0.01,0.044,0.004,0.031,0.037,0.02,-0.015,0.271 (active),0.038,-0.045
WDR61 (UniProt Q9GZS3),0.021,0.066,0.051,0.027,0.057,-0.016,0.01,0,0.077,0.026
VPS39 (UniProt Q96JC1),-0.006,0.08,-0.005,0.022,0,0.023,-0.014,-0.046,0.01,0.054
WDR18 (UniProt Q9BV38),0.058,0.039,0.024,-0.015,-0.111,0.031,-0.045,0.011,-0.035,0.065
XIAP (UniProt P98170),0.166,0.062,0.1,-0.002,0.075,-0.018,,-0.002,-0.024,0.065
UFM1 isoform 2 (UniProt P61960),-0.132,0.108,0.06,0.14,0.07,0.032,,-0.003,0.08,0.004
USO1 isoform 2 (UniProt O60763),-0.008,0.046,0.051,-0.028,-0.049,0.059,0.004,-0.028,0.033,-0.014
XPNPEP3 (UniProt Q9NQH7),0.019,-0.275 (active),0.017,0.06,0.067,0.026,-0.005,0,0.005,0.083
TRIM28 (UniProt Q13263),0.001,0.077,0.041,-0.023,-0.021,0.018,-0.023,0.004,-0.013,-0.026
TTC38 (UniProt Q5R3I4),0.749 (active),0.032,0.082,0.072,0.021,-0.002,0.035,0.09,-0.06,0.025
TMEM161B (UniProt Q8NDZ6),0.037,-0.074,0.013,-0.021,-0.054,0.018,0.159,-0.026,-0.053,-0.03
UBE3D (UniProt Q7Z6J8),-0.014,-0.018,0.033,0.022,0.003,-0.076,0.013,-0.006,-0.114,0.079
WDR37 isoform 2 (UniProt Q9Y2I8),0.039,0.006,-0.097,0.012,-0.026,-0.204,0.006,-0.144,0.01,-0.088
WDR41 (UniProt Q9HAD4),0.039,0.038,0.128,0.026,-0.016,0.019,-0.005,-0.07,-0.012,0.073
